About 79,000 compounds went through this panel and 15% of them were active in at least one assay; those are over-represented in the sample as a whole. Active and inactive are the calls of the source. Cut-off read from the data, not from the text of the source: active = growth inhibition above about 70%; inactive = the rest.
Key:
[1] = NCI Yeast Anticancer Drug Screen. Data for the rad52 strain (AID 147);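 note: 0% = growth of vehicle-treated control cultures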; conditions: S. cerevisiae rad52 mutant growth inhibition, active compounds read high
Method in brief: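 DNA repair-defective yeast; compound exposure; growth scored against vehicle controls.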

[2] = NCI Yeast Anticancer Drug Screen. Data for the wt1 strain (AID 149);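 note: 0% = growth of vehicle-treated wt1 cultures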; conditions: S. cerevisiae wt1 strain (SPY 50644) growth inhibition, active compounds read high
Method in brief: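 Vehicle-normalised growth inhibition; strain wt1; compound exposure.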

[3] = NCI Yeast Anticancer Drug Screen. Data for the rad50EPP+ strain (AID 151);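 note: 0% = growth of vehicle-treated control cultures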; conditions: S. cerevisiae rad50 mutant strain, active compounds read high
Method in brief: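 rad50EPP+ yeast treated with test compounds. Readout: growth vs vehicle control.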

[4] = NCI Yeast Anticancer Drug Screen. Data for the mgt1 strain (AID 153); conditions: S. cerevisiae mgt1 mutant growth inhibition, active compounds read high
Method in brief: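 Growth inhibition relative to vehicle controls was scored for the mgt1 yeast strain after compound exposure.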

[5] = NCI Yeast Anticancer Drug Screen. Data for the rad50 strain (AID 155);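 note: 0% = growth of vehicle-only cultures of the same strain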; conditions: S. cerevisiae rad50 strain growth inhibition, active compounds read high
Method in brief: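 A DNA repair-deficient yeast mutant serves as the test organism; compound-induced growth inhibition is calculated against vehicle-treated cells.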

[6] = NCI Yeast Anticancer Drug Screen. Data for the mec2-1 strain (AID 157); conditions: S. cerevisiae mec2-1 strain, active compounds read high
Method in brief: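 Growth inhibition is read against vehicle-treated controls after compound exposure of the mec2-1 yeast strain, which is defective in DNA damage repair or cell cycle control.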

[7] = NCI Yeast Anticancer Drug Screen. Data for the rad14 strain (AID 159);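 note: 0% = growth of vehicle-treated control cultures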; conditions: S. cerevisiae rad14 strain growth inhibition, active compounds read high
Method in brief: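 Vehicle-treated cultures served as the baseline for growth inhibition of a DNA repair-mutant yeast strain exposed to each compound.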

[8] = NCI Yeast Anticancer Drug Screen. Data for the sgs1 mgt1 strain (AID 161);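 note: 0% = growth of cultures given vehicle only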; conditions: S. cerevisiae sgs1 mgt1 strain, active compounds read high
Method in brief: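 This yeast growth screen uses a strain with defined DNA-repair lesions; compound-treated growth is compared with vehicle-treated growth.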

[9] = NCI Yeast Anticancer Drug Screen. Data for the CLN2oe strain (AID 163);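 note: 0% = growth of vehicle-only control cultures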; conditions: S. cerevisiae CLN2oe strain, active compounds read high
Method in brief: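 Compound-treated yeast; growth vs vehicle ctrl = % inhibition. Genetically altered strain (cell-cycle control).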

[10] = NCI Yeast Anticancer Drug Screen. Data for the cln2 rad14 strain (AID 165);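 note: 0% = growth equal to vehicle treated cultures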; conditions: S. cerevisiae cln2 rad14 strain, active compounds read high
Method in brief: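 Growth inhibition, relative to vehicle-treated controls, is the read-out. The test organism is a yeast strain with defined genetic alterations, cln2 rad14.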

[11] = NCI Yeast Anticancer Drug Screen. Data for the bub3 strain (AID 167); conditions: S. cerevisiae bub3 mutant strain, active compounds read high
Method in brief: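 Inhibition values come from growth of compound-treated mutant yeast normalised to vehicle-treated controls.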

[12] = NCI Yeast Anticancer Drug Screen. Data for the wt2 strain (AID 169);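 note: 0% = growth of vehicle-treated yeast cultures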; conditions: S. cerevisiae wt2 strain growth inhibition, active compounds read high
Method in brief: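 Compound exposure of yeast; growth compared with vehicle controls; inhibition reported.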

[13] = NCI Yeast Anticancer Drug Screen. Data for the mlh1 strain (AID 171);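 note: 0% = growth of vehicle-treated control cultures of the same strain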; conditions: S. cerevisiae mlh1 strain growth inhibition, active compounds read high
Method in brief: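 Compounds are applied to a genetically altered yeast strain, and its growth is compared with that of vehicle-treated cultures to give percent inhibition.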

[14] = NCI Yeast Anticancer Drug Screen. Data for the mlh1 rad18 strain (AID 175); conditions: S. cerevisiae mlh1 rad18 strain growth inhibition, active compounds read high
Method in brief: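 Cells of a genetically altered yeast strain, deficient in DNA damage repair, were treated with compound. Their growth was then compared with that of vehicle-treated cultures to give inhibition.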

[15] = NCI Yeast Anticancer Drug Screen. Data for the rad18 strain (AID 177); conditions: S. cerevisiae rad18 mutant growth inhibition, active compounds read high
Method in brief: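 Compounds are applied to a repair-deficient yeast strain, and growth is compared with that of vehicle-treated cultures to give percent inhibition.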

[16] = at 5.0 µM (retest, dose inferred, filed as 0.5)
[17] = at 50.0 µM (retest, dose inferred, filed as 5.0)

Measured: growth inhibition

CSc1nc(C)c(CCOC(C)=O)c(N=P(c2ccccc2)(c2ccccc2)c2ccccc2)n1
inactive: [1]; at 1.2 µM 10% | [1]; at 3.7 µM 4% | [1]; at 11.0 µM -3% | [1]; at 33.0 µM -9% | [2]; at 1.2 µM 9% | [2]; at 3.7 µM 5% | [2]; at 11.0 µM -2% | [2]; at 33.0 µM -3% | [3]; at 1.2 µM 12% | [3]; at 3.7 µM 5% | [3]; at 11.0 µM 1% | [3]; at 33.0 µM 1% | [3]; at 100.0 µM 13% | [4]; at 1.2 µM 10% | [4]; at 3.7 µM 2% | [4]; at 11.0 µM -2% | [4]; at 33.0 µM -15% | [5]; at 1.2 µM 7% | [5]; at 3.7 µM -8% | [5]; [16] 16% | [5]; at 11.0 µM -21% | [5]; at 33.0 µM -1% | [5]; [17] 42% | [6]; at 1.2 µM 12% | [6]; at 3.7 µM 8% | [6]; [16] -14% | [6]; at 11.0 µM 1% | [6]; at 33.0 µM 1% | [6]; [17] 3% | [7]; at 1.2 µM 9% | [7]; at 3.7 µM 2% | [7]; at 11.0 µM -4% | [7]; at 33.0 µM -5% | [8]; [16] -2% | [8]; [17] 22% | [9]; at 1.2 µM 18% | [9]; at 3.7 µM 10% | [9]; at 11.0 µM 0% | [9]; at 33.0 µM 3% | [10]; [16] 3% | [11]; at 1.2 µM 4% | [11]; at 3.7 µM 6% | [11]; [16] 10% | [11]; at 11.0 µM 3% | [11]; at 33.0 µM 3% | [12]; at 1.2 µM 10% | [12]; at 3.7 µM 3% | [12]; at 11.0 µM -4% | [12]; at 33.0 µM -1% | [13]; at 1.2 µM 12% | [13]; at 3.7 µM 5% | [13]; at 11.0 µM -2% | [13]; at 33.0 µM -2% | [14]; [16] 0% | [14]; [17] 23% | [15]; at 1.2 µM 16% | [15]; at 3.7 µM 12% | [15]; at 11.0 µM 4% | [15]; at 33.0 µM 3%
active: [1]; at 100.0 µM 92% | [2]; at 100.0 µM 92% | [4]; at 100.0 µM 90% | [5]; at 50.0 µM 92.2% | [5]; at 100.0 µM 90% | [6]; at 50.0 µM 94.3% | [6]; at 100.0 µM 90% | [7]; at 100.0 µM 87% | [8]; at 50.0 µM 96.5% | [9]; at 100.0 µM 77% | [10]; [17] 86% | [10]; at 50.0 µM 74.8% | [11]; [17] 93% | [11]; at 50.0 µM 95.6% | [11]; at 100.0 µM 92% | [12]; at 100.0 µM 92% | [13]; at 100.0 µM 92% | [14]; at 50.0 µM 94.6% | [15]; at 100.0 µM 91%

— PubChem BioAssay (NCI)
